Most compounds without a hit are left out; they make up all but 2.1% or so of the library.
PLC-gamma1 inh – PLC-gamma1 enzyme inhibitors, primary screen, biochemical, fluorescence, purified enzyme. 1-phosphatidylinositol 4,5-bisphosphate phosphodiesterase gamma-1 (Homo sapiens), P19174. fluorogenic substrate. inhibition, % at 12.2 µM. 370,000 compounds, 0.84% hits
Rce1 inh – yeast Rce1p protease inhibitors, primary screen, biochemical, fluorescence, cell-free homogeneous; CAAX prenyl protease 2 (Saccharomyces cerevisiae (strain ATCC 204508 / S288c)), Q03530; yeast membranes, quenched prenylated peptide cleavage fluorescence; calls only; 290,000 compounds, 0.27% hits; AID 2563, 2010;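 active means fall in fluorescence gain of 50% or more versus controls, with final raw signal at or below 3038400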;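 further: plate controls were neutral control wells for no effect and wells lacking membranes for full effect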
ADAM10 inh – human ADAM10 inhibitors, primary screen, biochemical, QFRET, HTS; Disintegrin and metalloproteinase domain-containing protein 10 (Homo sapiens), O14672; recombinant ADAM10, EDANS/DABCYL FRET peptide cleavage, 3 h; inhibition, % at 7 µM; 370,000 compounds, 0.62% hits;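 active means inhibition above a per-campaign cutoff equal to the mean of compounds falling between control-based bounds plus 3 SD, cut at about 20% in these data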;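 further: 0% = DMSO wells while the 100% control is not disclosed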
PLC-beta3 inh – human PLC-beta3 inhibitors, primary screen, biochemical, fluorescence; Purified PLC-beta3, fluorogenic substrate; inhibition, % at 12.2 µM; 370,000 compounds, 0.18% hits; AID 720704, 2013; in the data active means inhibition above about 11%;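 further: 0% = median of compound wells on plate and 100% = full blocker control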
ADAM17 inh – ADAM17 inhibitors, primary screen, biochemical, QFRET | recombinant ADAM17, EDANS/DABCYL FRET peptide cleavage | 370,000 compounds, 0.83% hits | inhibition, % at 6.95 µM;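 active means inhibition above the mean of compounds lying between control limits plus 3 SD, set per campaign, cut at about 8.5% in these data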;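 further: 0% = DMSO-only wells as the low control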
Target sequence (P78536 215-824 limits assumed): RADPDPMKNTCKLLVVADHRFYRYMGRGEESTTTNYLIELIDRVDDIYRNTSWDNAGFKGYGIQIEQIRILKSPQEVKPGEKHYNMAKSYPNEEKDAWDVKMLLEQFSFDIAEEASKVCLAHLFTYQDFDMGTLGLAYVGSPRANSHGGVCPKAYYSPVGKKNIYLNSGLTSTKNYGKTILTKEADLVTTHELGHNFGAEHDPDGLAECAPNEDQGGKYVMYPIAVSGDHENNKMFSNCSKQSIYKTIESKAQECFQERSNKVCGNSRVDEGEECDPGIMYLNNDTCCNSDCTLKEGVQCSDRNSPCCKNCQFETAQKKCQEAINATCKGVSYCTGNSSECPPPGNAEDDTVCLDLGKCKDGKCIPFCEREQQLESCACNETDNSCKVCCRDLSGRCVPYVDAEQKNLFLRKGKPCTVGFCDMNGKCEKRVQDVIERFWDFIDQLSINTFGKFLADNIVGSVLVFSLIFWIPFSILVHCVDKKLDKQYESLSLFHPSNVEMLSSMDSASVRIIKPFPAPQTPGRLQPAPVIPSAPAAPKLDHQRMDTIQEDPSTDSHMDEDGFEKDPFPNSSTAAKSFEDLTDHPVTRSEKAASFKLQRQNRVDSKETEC
ADAM10 ctr – ADAM10 inhibitors, counter-screen for ADAM17 exosite inhibitor project, biochemical, FRET, human ADAM10 | shares compounds with ADAM17 inh | recombinant ADAM10, EDANS/DABCYL FRET peptide cleavage, 3 h | inhibition, % at 6.95 µM | AID 743256, 2014 | 2,900 compounds, 47% hits;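 active means mean inhibition over the triplicate runs exceeds the activity threshold set in the earlier primary screen, cut at about 20% in these data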;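 further: 0% = DMSO wells and 100% = marimastat wells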
ADAM17 confirm – ADAM17 inhibitors, hit retest, confirmation, biochemical, QFRET peptide cleavage. 2,900 compounds, 65% hits. shares compounds with ADAM17 inh. inhibition, % at 6.95 µM. AID 743257, 2014. recombinant ADAM17, EDANS/DABCYL QFRET peptide cleavage;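 active means mean inhibition across replicates above the hit cutoff set in the primary screen, cut at about 8.5% in these data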;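 further: 0% = DMSO wells and 100% = marimastat wells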
PLCgamma1 ctr – PLC-gamma1 enzyme inhibitors, counter-screen for PLC-beta3 inhibitor project, biochemical, fluorescence. shares compounds with PLC-gamma1 inh. purified PLC-gamma1, fluorogenic substrate. inhibition, % at 12.3 µM. 3,300 compounds, 3.1% hits. AID 743258, 2014
PLCbeta3 conf – PLC-beta3 inhibitor confirmation, biochemical, fluorescence, purified enzyme; shares compounds with PLC-gamma1 inh; fluorogenic substrate fluorescence; inhibition, % at 12.3 µM; 3,300 compounds, 1% hits; AID 743261, 2014; in the data active means inhibition above about 11%
Numbers without * were called inactive; i = inactive; x = no result given. Unless noted, no stated cut-off is given here; in the data, active means inhibition above about 9.5%; inactive means the rest.

SMILES	PLC-gamma1 inh	Rce1 inh	ADAM10 inh	PLC-beta3 inh	ADAM17 inh	ADAM10 ctr	ADAM17 confirm	PLCgamma1 ctr	PLCbeta3 conf
O=C(NNC(=O)c1cc(-c2cccnc2)nc2ccccc12)Nc1ccc(Cl)cc1	-4.7	i	-0.6	-13.3	-4.8	x	x	x	x
N#CCC(CNc1ncc(C(F)(F)F)cc1Cl)OC(=O)c1ccc(Cl)cc1Cl (stereo unspecified)	-2.8	i	9.9	-0.8	9.6*	40.6*	19.0*	x	x
CCOC(=O)c1ccc(NC(=O)Cn2nc(C)c3ccccc3c2=O)cc1	3.5	i	5.9	-12.6	1.1	x	x	x	x
COc1ccc(CCNC(=O)CCn2cccc2)cc1OC	0.8	i	-0.2	-0.6	-3.1	x	x	x	x
O=C(N/N=C/c1cccnc1)c1cc(-c2ccc(Cl)cc2)nc2ccccc12	1.1	x	5.2	-11.8	-4.9	x	x	x	x
O=C(CSc1nnc(Cc2ccccc2)n1-c1cccc(Cl)c1)NNC(=O)Cc1ccccc1	10.2*	i	16.5	9.3	15.0*	10.3	4.8	-9.4	-4.2
Cc1cc2c(c(=O)o1)[C@@]1(C(=O)N(C)c3ccc([N+](=O)[O-])cc31)C1=C(CCCC1=O)O2	9.5*	x	4.1	10.4	8.7*	0.0	3.9	-1.6	0.9
C/C=C/c1ccccc1OCCCN1CCC(C(O)(c2ccccc2)c2ccccc2)CC1	13.0*	x	10.1	3.9	12.5*	14.4	9.2*	1.0	2.5
Cc1[nH]c2ccccc2c1/C=N/Nc1nc(Nc2ccc(F)cc2)nc(N2CCOCC2)n1	-0.7	i	14.6	4.0	-1.5	x	x	x	x
O=[N+]([O-])c1ccc(C(O)C(CO)NC(=S)Nc2ccccc2)cc1 (stereo unspecified)	9.8*	i	12.5	-1.1	8.8*	-6.0	-2.9	-5.6	0.6
C=CCNC(=S)NNC(=O)c1ccc(C)c(Cl)c1	13.2*	i	12.4	1.8	11.9*	-2.0	1.3	-4.8	0.3
COc1cccc(-c2ccc(CN3C(C(C)C)C(=O)N(Cc4cn(CCC5OCCO5)nn4)CCS3(=O)=O)cc2)c1OC (stereo unspecified)	12.3*	x	8.4	9.1	12.9*	13.9	7.0	-2.5	1.6
Cc1cc(C)c2c(CN3CCN(Cc4ccccc4)CC3)cc(=O)oc2c1C	-0.4	i	0.1	-4.8	-2.4	x	x	x	x
O=C(CC1SC(=Nc2ccccc2)N(CCc2c[nH]c3ccccc23)C1=O)Nc1ccccc1F (stereo unspecified)	9.4	i	13.9	13.4*	9.9*	24.4*	12.8*	4.4	6.9
Cc1c(C(=O)NNC(=O)c2ccccc2O)oc2ccccc12	-6.8	x	-30.7	-12.2	-12.1	x	x	x	x
CC(C)NC(=O)C1(C)CCCN1Cc1csc2ccccc12 (stereo unspecified)	2.6	x	5.5	0.4	1.0	x	x	x	x
COc1ccc(N2C[C@@]3(O)CC[C@@H](O)[C@@H](OC)[C@@H]3[C@@](C)(O)[C@@H]2CC=C(C)C)cc1	3.3	x	-12.9	-1.6	-7.3	x	x	x	x

Screens (PubChem BioAssay)
